Test system: Vero E6 infected with SARS-CoV-2
Experiment: inhibition of SARS-CoV-2 cytopathic effect; higher = more antiviral protection, active = above 15
Conditions: 48 h

Measured: inhibition of SARS-CoV-2 cytopathic effect

CCOC(=O)C1=C(COCCN)NC(C)=C(C(=O)OC)C1c1ccccc1Cl (stereo not given) [amlodipine]
inactive: 1 nM 0.58% | 8.33 nM -0.7% | 100 nM 1.37% | 833.33 nM -2.2% | 10000 nM 1.18%

CC(C)n1nnc2cc(C(=O)O)ccc21
inactive: 1 nM 2.69% | 8.33 nM 0.35% | 100 nM -0.23% | 833.33 nM -0.38% | 10000 nM -1.63%

CN(C)C/C=C/C(=O)Nc1ccc(C(=O)Nc2cccc(Nc3ncc(Cl)c(-c4c[nH]c5ccccc45)n3)c2)cc1
inactive: 1 nM -0.79% | 8.33 nM -1.41% | 100 nM -1.48% | 833.33 nM -2.92% | 10000 nM -8.5%

C#CCOC(=O)C1=CCCN(C)C1 [arecaidine-propargyl-ester]
inactive: 1 nM -3.75% | 8.33 nM 0.55% | 100 nM -0.74% | 833.33 nM -1.69% | 10000 nM 2.67%

COc1ccsc1CNCC[C@@]1(c2ccccn2)CCOC2(CCCC2)C1
inactive: 1 nM -2.56% | 8.33 nM 3.9% | 100 nM 0.92% | 833.33 nM 1.29% | 10000 nM -0.28%

CN[C@H](CNC(=O)N1CCC[C@@H]([C@@H](OCCNC(=O)OC)c2cccc(Cl)c2)C1)C[C@H]1CCCOC1
inactive: 1 nM 1.34% | 8.33 nM -1.3% | 100 nM 1.14% | 833.33 nM -0.1% | 10000 nM 3.16%

COc1c(C)cnc(Cn2cc(C#CCC(C)(C)O)c3c(Cl)nc(N)nc32)c1C
inactive: 1 nM 2.11% | 8.33 nM 1.52% | 100 nM -1.98% | 833.33 nM 0.61% | 10000 nM -7.6%

CCCCCCCCCCCCCCCCNc1ccc(C(=O)O)cc1 [cetaben]
inactive: 1 nM 2.02% | 8.33 nM 3.28% | 100 nM 1.52% | 833.33 nM 1.67% | 10000 nM -2.46%

CC(N)C12CC3CC(CC(C3)C1)C2 (stereo not given) [rimantadine]
inactive: 1 nM -2.29% | 8.33 nM -2.48% | 100 nM -4.1% | 833.33 nM -5.56% | 10000 nM -5.71%

Cc1c(C(=O)N2CCOc3ccc(-c4ccc(N)nc4)cc3C2)ccc(S(C)(=O)=O)c1F
inactive: 1 nM -2.79% | 8.33 nM 1.25% | 100 nM -0.37% | 833.33 nM 0.13% | 10000 nM 1.3%

O=C(O)C[C@H]1CC[C@H](c2ccc(NC(=O)c3nnc(Nc4ccc(F)c(F)c4)o3)cc2)CC1
inactive: 1 nM -0.14% | 8.33 nM -0.74% | 100 nM 0.13% | 833.33 nM -2.59% | 10000 nM -0.04%

CCN(CC)CCOc1ccc(Cc2ccccc2)cc1
inactive: 1 nM -2.21% | 8.33 nM -0.5% | 100 nM -4.41% | 833.33 nM 0.19% | 10000 nM -0.76%

COc1ccc([C@@H]2CC(=O)c3c(O)cc(O[C@@H]4O[C@H](CO)[C@@H](O)[C@H](O)[C@H]4O[C@@H]4O[C@@H](C)[C@H](O)[C@@H](O)[C@H]4O)cc3O2)cc1O [neohesperidin]
inactive: 1 nM -2.2% | 8.33 nM 0.62% | 100 nM 2.24% | 833.33 nM -0.64% | 10000 nM -3.03%

C=CCNC(=O)c1cc([N+](=O)[O-])cc2c(=O)[nH]c(Nc3ccc(Cl)c(Cl)c3)nc12
inactive: 1 nM 0.56% | 8.33 nM 4.08% | 100 nM -1.8% | 833.33 nM 9.51% | 10000 nM 1.19%

O=C(NOCCO)c1ccc2cncn2c1Nc1ccc(I)cc1F
inactive: 1 nM -1.68% | 8.33 nM -5.37% | 100 nM -12.8% | 833.33 nM -14.4% | 10000 nM -13.2%

COc1ccc(C2CNC(=O)C2)cc1OC1CCCC1 (stereo not given) [rolipram]
inactive: 1 nM 0.987% | 8.33 nM 0.267% | 100 nM -1.59% | 833.33 nM -0.223% | 10000 nM -5.08%

COc1ccc2[nH]c(I)c(CCNC(C)=O)c2c1 [2-iodomelatonin]
inactive: 1 nM 3.34% | 8.33 nM 4.46% | 100 nM 0.99% | 833.33 nM 0.89% | 10000 nM 0.94%

CC[C@H](CC[C@@H](C)[C@H]1CC[C@H]2[C@@H]3CC=C4C[C@@H](O[C@@H]5O[C@H](CO)[C@@H](O)[C@H](O)[C@H]5O)CC[C@]4(C)[C@H]3CC[C@]12C)C(C)C [daucosterol]
inactive: 1 nM 0.22% | 8.33 nM -0.23% | 100 nM 0.27% | 833.33 nM 0.28% | 10000 nM -1.86%

Source: the supplement of paper PMC13380429
